The source made the active and inactive calls. How the source made its calls: active means hit-call score of the fitted dose curve at least 0.9, where 1 is the maximum; inactive means score below 0.9.
What was measured:
Settings in all cases: mRNA level, 48 h; actives raise or lower the signal
[1] = read-out: Glutamate-cysteine ligase catalytic (GCLC), GCLC (gene 2729); experiment: LTEA_HepaRG_GCLC: Life Technologies and Expression Analysis (LTEA) Assay for Glutamate-cysteine ligase catalytic (GCLC) using HepaRG (AID 2283498)
Summary of the method: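 HepaRG, 48 h exposure, 8-pt half-log series from 100 uM, 0.5% DMSO vehicle; TaqMan qRT-PCR for GCLC mRNA, housekeeping-normalized; bidirectional curve fit vs DMSO baseline.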

[2] = read-out: growth arrest and DNA damage 45 (GADD45G), GADD45G (gene 10912); experiment: LTEA_HepaRG_GADD45G: Life Technologies and Expression Analysis (LTEA) Assay for growth arrest and DNA damage 45 (GADD45G) using HepaRG (AID 2283499)
Summary of the method: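 Concentration-response in HepaRG: 48 h dosing, 0.5% DMSO, highest level 100 uM. GADD45G expression by qRT-PCR, normalised to endogenous controls; bidirectional fit to DMSO.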

[3] = read-out: Glutamate-cysteine ligase regulatory (GCLM), GCLM (gene 2730); experiment: LTEA_HepaRG_GCLM: Life Technologies and Expression Analysis (LTEA) Assay for Glutamate-cysteine ligase regulatory (GCLM) using HepaRG (AID 2283500)
Summary of the method: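 Endpoint is GCLM transcript level by qRT-PCR, normalized to three housekeeping genes, after 48 h chemical exposure of human HepaRG cells (0.5% DMSO vehicle, top 100 uM, half-log dilutions). Fitting was bidirectional relative to DMSO.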

[4] = read-out: Glutathione S-transferase M3 (GSTM3), GSTM3 (gene 2947); experiment: LTEA_HepaRG_GSTM3: Life Technologies and Expression Analysis (LTEA) Assay for Glutathione S-transferase M3 (GSTM3) using HepaRG (AID 2283501)
Summary of the method: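 Expression of GSTM3 is determined by qRT-PCR in human liver HepaRG cells treated 48 h with an 8-point half-log range from 100 uM in 0.5% DMSO.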

[5] = read-out: Heat shock 70 kDa protein 1 (HSPA1A), gene 3303; experiment: LTEA_HepaRG_HSPA1A: Life Technologies and Expression Analysis (LTEA) Assay for Heat shock 70 kDa protein 1 (HSPA1A) using HepaRG (AID 2283502)
Summary of the method: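 Cells were plated and cultured for 48 h, then switched to serum-free induction medium. Chemicals were added at eight half-log concentrations up to 100 uM for 48 h. RNA was then isolated and HSPA1A measured by qRT-PCR with bidirectional curve fitting against DMSO.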

[6] = read-out: 3-Hydroxy-3-Methylglutaryl-CoA Synthase 2 (HMGCS2), HMGCS2 (gene 3158); experiment: LTEA_HepaRG_HMGCS2: Life Technologies and Expression Analysis (LTEA) Assay for 3-Hydroxy-3-Methylglutaryl-CoA Synthase 2 (HMGCS2) using HepaRG (AID 2283504)
Summary of the method: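 This steatosis marker was read as HMGCS2 mRNA change in HepaRG cells treated 48 h with up to 100 uM chemical. Normalisation used housekeeping genes; activity in either direction was fitted relative to 0.5% DMSO vehicle.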

[7] = read-out: HGF (gene 3082); experiment: LTEA_HepaRG_HGF: Life Technologies and Expression Analysis (LTEA) Assay for Hepatocyte Growth Facto (HGF) using HepaRG (AID 2283505)
Summary of the method: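 Using HepaRG monolayers kept in 0.5% DMSO, chemicals were tested in duplicate over eight half-log concentrations from 100 uM for 48 h. Endpoint: HGF mRNA change relative to DMSO, normalized to ACTB/GAPDH/POLR2A.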

[8] = read-out: Insulin Like Growth Factor 1 (IGF1), IGF1 (gene 3479); experiment: LTEA_HepaRG_IGF1: Life Technologies and Expression Analysis (LTEA) Assay for Insulin Like Growth Factor 1 (IGF1) using HepaRG (AID 2283506)
Summary of the method: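 Cells are thawed, plated and cultured 48 h, then exposed in duplicate to chemical (highest 100 uM, half-log steps, 0.5% DMSO) for another 48 h. Total RNA is analysed by Fluidigm qRT-PCR for IGF1 expression relative to vehicle.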

[9] = read-out: Intercellular Adhesion Molecule 1 (ICAM1), ICAM1 (gene 3383); experiment: LTEA_HepaRG_ICAM1: Life Technologies and Expression Analysis (LTEA) Assay for Intercellular Adhesion Molecule 1 (ICAM1) using HepaRG (AID 2283507)
Summary of the method: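 Using the human liver line HepaRG, compounds are tested in duplicate over 48 h at concentrations up to 100 uM. Expression is determined by TaqMan qRT-PCR, normalized to endogenous controls, and analysed relative to 0.5% DMSO vehicle.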

[10] = read-out: Insulin-like growth factor-binding protein 1 (IGFBP1), IGFBP1 (gene 3484); experiment: LTEA_HepaRG_IGFBP1: Life Technologies and Expression Analysis (LTEA) Assay for Insulin-like growth factor-binding protein 1 (IGFBP1) using HepaRG (AID 2283508)
Summary of the method: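 HepaRG, 48 h, 8 conc. (max 100 uM, half-log), duplicates, 0.5% DMSO. Readout: TaqMan qRT-PCR, ACTB/GAPDH/POLR2A normalisation. Fit: bidirectional vs DMSO.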

[11] = read-out: Interleukin 6 (IL6), IL6 (gene 3569); experiment: LTEA_HepaRG_IL6: Life Technologies and Expression Analysis (LTEA) Assay for Interleukin 6 (IL6) using HepaRG (AID 2283509)
Summary of the method: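 qRT-PCR read-out of IL6 transcript, normalized to three housekeeping genes, after 48 h chemical exposure of HepaRG cells; 8-point half-log series, top 100 uM, 0.5% DMSO vehicle. Bidirectional curve fitting against DMSO baseline.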

[12] = read-out: Interleukin 6 Receptor (IL6R), IL6R (gene 3570); experiment: LTEA_HepaRG_IL6R: Life Technologies and Expression Analysis (LTEA) Assay for Interleukin 6 Receptor (IL6R) using HepaRG (AID 2283510)
Summary of the method: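 Cells were thawed, plated and cultured 48 h, then medium was changed to serum-free induction medium. Chemicals were added in duplicate (100 uM top, half-log steps, 0.5% DMSO) for 48 h. Lysates were analyzed by qRT-PCR for IL6R expression.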

[13] = read-out: Potassium channel subfamily K member 1 (KCNK1), KCNK1 (gene 3775); experiment: LTEA_HepaRG_KCNK1: Life Technologies and Expression Analysis (LTEA) Assay for Potassium channel subfamily K member 1 (KCNK1) using HepaRG (AID 2283511)
Summary of the method: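 HepaRG, 48 h exposure, 8-pt half-log series top 100 uM, 0.5% DMSO vehicle, duplicates. Readout: KCNK1 transcript by qRT-PCR (Fluidigm array), housekeeping-normalized; bidirectional curve fit relative to DMSO baseline.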

[14] = read-out: Keratin 19 (KRT19), KRT19 (gene 3880); experiment: LTEA_HepaRG_KRT19: Life Technologies and Expression Analysis (LTEA) Assay for Keratin 19 (KRT19) using HepaRG (AID 2283512)
Summary of the method: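 Readout is qRT-PCR of KRT19 mRNA, normalized to ACTB, GAPDH and POLR2A, from HepaRG cells treated 48 h with eight-point half-log dilutions topping at 100 uM. Activity in either direction is scored relative to 0.5% DMSO vehicle.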

[15] = read-out: JUN Transcription Factor, JUN (gene 3725); experiment: LTEA_HepaRG_JUN: Life Technologies and Expression Analysis (LTEA) Assay for JUN Transcription Factor using HepaRG (AID 2283513)
Summary of the method: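 Read-out is JUN transcript level by TaqMan qRT-PCR, normalized to ACTB, GAPDH and POLR2A, after 48 h chemical treatment of HepaRG cells. Concentration-response spanned eight half-log points up to 100 uM in 0.5% DMSO.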

[16] = read-out: Lipase C (LIPC), LIPC (gene 3990); experiment: LTEA_HepaRG_LIPC: Life Technologies and Expression Analysis (LTEA) Assay for Lipase C (LIPC) using HepaRG (AID 2283514)
Summary of the method: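 HepaRG, 48 h exposure, 8-pt half-log series from 100 uM in 0.5% DMSO, duplicates. Readout: LIPC mRNA by Fluidigm qRT-PCR, housekeeping-normalized (ACTB/GAPDH/POLR2A). Gain or loss fitted bidirectionally against DMSO baseline.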

[17] = read-out: Lipoprotein lipase (LPL), LPL (gene 4023); experiment: LTEA_HepaRG_LPL: Life Technologies and Expression Analysis (LTEA) Assay for Lipoprotein lipase (LPL) using HepaRG (AID 2283515)
Summary of the method: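 HepaRG, 48 h exposure, 8-pt half-log dilutions from 100 uM, 0.5% DMSO vehicle, duplicates; qRT-PCR (Fluidigm array) of LPL mRNA vs housekeeping genes; bidirectional curve fit relative to DMSO baseline.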

[18] = read-out: MicroRNA 122 (MIR122), gene 406906; experiment: LTEA_HepaRG_MIR122: Life Technologies and Expression Analysis (LTEA) Assay for MicroRNA 122 (MIR122) using HepaRG (AID 2283516); further: the transcript read is the microRNA miR-122
Summary of the method: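 Human liver HepaRG cultures receive test chemicals for 48 h at eight half-log concentrations from 100 uM. Expression is quantified by qRT-PCR with ACTB/GAPDH/POLR2A normalization and fitted bidirectionally against 0.5% DMSO.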

[19] = read-out: matrix metalloproteinase-10 (MMP10), MMP10 (gene 4319); experiment: LTEA_HepaRG_MMP10: Life Technologies and Expression Analysis (LTEA) Assay for matrix metalloproteinase-10 (MMP10) using HepaRG (AID 2283517)
Summary of the method: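 Transcript levels come from Fluidigm qRT-PCR normalized to three housekeeping genes, with curves fitted bidirectionally against 0.5% DMSO. Human HepaRG cells were dosed for 48 hours at concentrations up to 100 uM.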

[20] = read-out: Hypoxia-inducible factor 1-alpha (Homo sapiens) (UniProt Q16665); experiment: LTEA_HepaRG_HIF1A: Life Technologies and Expression Analysis (LTEA) Assay for Hypoxia-inducible factor 1 (HIF1A) Trancription factor using HepaRG (AID 2283503)
Summary of the method: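 HIF1A transcript level read by qRT-PCR (ACTB, GAPDH, POLR2A normalization) after 48 h chemical exposure of HepaRG cultures. Eight half-log concentrations, top 100 uM, 0.5% DMSO vehicle, duplicates; bidirectional curve fit against DMSO baseline.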

Measured: AC50

Chain of Hypoxia-inducible factor 1-alpha (Homo sapiens) (Q16665 whole entry, looked up): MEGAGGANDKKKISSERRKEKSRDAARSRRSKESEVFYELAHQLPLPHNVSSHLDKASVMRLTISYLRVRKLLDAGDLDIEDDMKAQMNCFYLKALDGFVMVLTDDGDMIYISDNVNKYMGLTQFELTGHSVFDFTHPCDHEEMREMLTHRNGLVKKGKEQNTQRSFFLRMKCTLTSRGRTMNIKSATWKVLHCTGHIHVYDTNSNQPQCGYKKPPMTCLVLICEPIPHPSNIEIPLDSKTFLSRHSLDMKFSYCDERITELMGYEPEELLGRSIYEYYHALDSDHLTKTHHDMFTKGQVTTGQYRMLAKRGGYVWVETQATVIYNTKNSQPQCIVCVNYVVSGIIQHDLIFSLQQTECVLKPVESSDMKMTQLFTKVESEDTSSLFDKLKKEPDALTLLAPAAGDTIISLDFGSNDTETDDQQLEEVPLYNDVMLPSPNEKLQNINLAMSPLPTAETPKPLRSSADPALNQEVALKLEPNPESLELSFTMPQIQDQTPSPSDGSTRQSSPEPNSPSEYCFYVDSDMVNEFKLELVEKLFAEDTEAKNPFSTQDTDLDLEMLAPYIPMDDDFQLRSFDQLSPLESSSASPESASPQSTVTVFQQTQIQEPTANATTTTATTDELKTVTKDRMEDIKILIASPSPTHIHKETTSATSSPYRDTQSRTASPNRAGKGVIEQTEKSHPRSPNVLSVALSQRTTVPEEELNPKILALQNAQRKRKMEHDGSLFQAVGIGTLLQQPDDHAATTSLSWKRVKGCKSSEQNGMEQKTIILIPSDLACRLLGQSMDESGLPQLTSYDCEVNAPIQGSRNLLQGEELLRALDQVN

CC(=O)CC(C)(C)O
not listed: [20]
inactive: all other assays above

O=C(O)c1ccccc1C(c1ccc(O)cc1)c1ccc(O)cc1
not listed: [12] | [14] | [18]
inactive: all other assays above

c1ccc2c(c1)ccc1ccccc12
not listed: [12] | [14] | [18]
inactive: all other assays above

O=C(OCCOCCOC(=O)c1ccccc1)c1ccccc1
not listed: [14] | [20]
inactive: all other assays above

CCCCC(CC)COC(=O)CCCCC(=O)OCC(CC)CCCC (centres undefined)
not listed: [14] | [18] | [20]
inactive: all other assays above

CC[C@H](C)[C@@H](C(=O)O)n1sc2ccccc2c1=O
active: [20] 372 nM
not listed: [18]
inactive: all other assays above

CCCCCCCCCCCCN1CCCC1=O
not listed: [12] | [14] | [18]
inactive: all other assays above
